Where “and” joins values, the source holds several entries; their conditions need not be identical. Equal values may be shown once. The whole screen tested about 420,000 compounds, of which about 64,000 (15%) were called active. About 27% were inconclusive and are not listed. The call rests on the fitted dose curve; in most records, active means well fitted inhibition curve with a large enough effect; inconclusive means small, poorly fitted or top-dose-only effect; inactive means flat fitted curve, though single readings scatter. A selection follows.
On the % scale 0 is the no-effect control and ±100 the full control effect; potency means the concentration at half of the fitted maximal effect.

The test is described as follows: qHTS for Inhibitors of human tyrosyl-DNA phosphodiesterase 1 (TDP1): qHTS in cells in absence of CPT. Further: nearly all actives have a fitted effect of over 55% in size. The conditions noted are these: DT40 Tdp1-/- hTDP1 cells, no CPT, ATP luminescence, 48 h; activity change, negative = growth inhibition: at 46.2 µM (top of the series). The gist of the method: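 Cells were dispensed at 400 per well, compounds added by pin tool, plates incubated ≥48 hr at 37 °C, then CellTiter-Glo added for 30 min at room temperature before luminescence reading. Line: DT40 Tdp1-/- complemented with hTDP1; camptothecin omitted.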
(In qHTS, concentration-response curves come from the screen itself.)
In the case of `O=C(COc1ccc([N+](=O)[O-])cc1Cl)Nn1cnnc1`, the “activity change, negative = growth inhibition” value was 2.52% (inactive).

Take `Cc1ccc2c(c1)N(CC(=O)NCC1CCCO1)C(=O)CO2` (configuration not stated): the “activity change, negative = growth inhibition” value is 2.23% (inactive).

For `CCOc1ccc(NC(=O)CCC(=O)NNC(=O)NC2CCCCC2)cc1`, the “activity change, negative = growth inhibition” value is -28.5% (inactive).

As for `COc1ccc(Nc2cc(Cl)ccc2C(=O)O)cn1`, the “activity change, negative = growth inhibition” value was 20.2% (inactive).

On to `CC1CCC2CCCCC2N1C(=O)c1cc([N+](=O)[O-])cc([N+](=O)[O-])c1` (configuration not stated), for which the Potency is 18.4 µM (active).

Turning to `Cc1ccc(S(=O)(=O)N(C)C)cc1NC(=O)c1n[nH]c(=O)c2ccccc12`, the Potency is 23.1 µM (active).

`Cc1ccc(S(=O)(=O)N(C)c2ccc(OCC(=O)OCc3ccc(C#N)cc3)cc2)cc1`: the “activity change, negative = growth inhibition” value is -1.54% (inactive).

For the compound `CC(C)(C)N(Cc1ccccc1)C(=O)c1ccncc1`, the “activity change, negative = growth inhibition” value is 8.21% (inactive).

As to `CC1CCN(C(NC(=O)c2ccco2)C(=O)c2ccccc2)CC1` (configuration not stated), the “activity change, negative = growth inhibition” value was -16.8% (inactive).

`CN(C)c1ccc(CNC23CN4CN(CN(C4)C2)C3)cc1`: the Potency was 18.4 µM (active).

On to `CCCOc1cccc(C(=O)Nc2cccc(NC(=O)c3ccc(C(C)(C)C)cc3)c2)c1`, for which the Potency was 29.1 µM (active).

On to `Cn1nc(C(=O)OCC(=O)N(Cc2ccccc2)C(C)(C)C)c2ccccc2c1=O`, for which the “activity change, negative = growth inhibition” value is -26.5% (inactive).

As for `COc1ccccc1CNC(=O)C1Cc2ccccc2C(=O)O1` (configuration not stated), the “activity change, negative = growth inhibition” value is 9.48% (inactive).

On to `CN1OC[C@@H]2CN(C(=O)c3cccnc3)[C@H](c3ccc(N4CCCCC4)cc3)C[C@@H]21`, for which the “activity change, negative = growth inhibition” value was 12.5% (inactive).

Take `CC(=O)c1cccc(NC(=O)N2CCCC2C(=O)NCCC(C)C)c1` (configuration not stated): the “activity change, negative = growth inhibition” value was -8.59% (inactive).

For the compound `COc1ccc(CNC(=O)COC(=O)CCS(=O)(=O)c2ccc(C)cc2)cc1OC`, the “activity change, negative = growth inhibition” value was 1.8% (inactive).

Consider `Cc1ccc(CNC(=O)CCC(=O)N2Cc3ccccc3Oc3ncccc32)cc1`, for which the “activity change, negative = growth inhibition” value is -21.9% (inactive).

Regarding `COc1cc(-c2noc(-c3ccc(N4CCCC4)c([N+](=O)[O-])c3)n2)cc(OC)c1OC`, the “activity change, negative = growth inhibition” value was -8.7% (inactive).

As for `CC(=O)O[C@H]1c2ccccc2-c2ccccc2[C@@H]1OC(C)=O`, the “activity change, negative = growth inhibition” value is 1.27% (inactive).

On to `COc1cccc(OCC(=O)NNC(=O)c2cnccn2)c1`, for which the “activity change, negative = growth inhibition” value was -29.3% (inactive).

Regarding `COc1ccc2c(c1OC)C(=O)OC2c1c(O)nc(SC)n(-c2ccccc2)c1=O` (configuration not stated), the “activity change, negative = growth inhibition” value is 2.17% (inactive).

In the case of `COc1cccc(N2CCN(C(=O)C3CCCN(S(=O)(=O)c4cnc[nH]4)C3)CC2)c1` (configuration not stated), the “activity change, negative = growth inhibition” value was -25% (inactive).

`COc1ccc(C(=O)CSc2c(C(C)C)cnc3c2c(=O)n(C)c(=O)n3C)cc1`: the Potency is 13 µM (active).

Take `N#CC1=C(N)Oc2c(sc3ccccc23)C1c1ccco1` (configuration not stated): the Potency was 5.17 µM (active).

With `COc1ccc([N+](=O)[O-])cc1NC(=O)c1ccc(N(Cc2ccccc2C)S(C)(=O)=O)cc1`, the “activity change, negative = growth inhibition” value was -29.8% (inactive).

As for `CCOc1ccc(N2C(=O)CC(N(O)c3ccccc3)C2=O)cc1` (configuration not stated), the “activity change, negative = growth inhibition” value is -1.45% (inactive).

In the case of `Cc1ccc(C(=O)OCC(=O)Nc2ccc(Cl)cn2)cc1S(=O)(=O)N1CCOCC1`, the “activity change, negative = growth inhibition” value was -21.3% (inactive).

Take `CCc1ccc(S(=O)(=O)Nc2ccc(C)c(NS(C)(=O)=O)c2)cc1`: the “activity change, negative = growth inhibition” value was -1.78% (inactive).

As for `O=C(CSc1ncnc2sccc12)NC1CCS(=O)(=O)C1` (configuration not stated), the “activity change, negative = growth inhibition” value was 1.97% (inactive).

Consider `CS(=O)(=O)c1ccc(C(=O)NNC(=O)c2cccs2)cc1`, for which the “activity change, negative = growth inhibition” value was 16.7% (inactive).

Regarding `C[C@@H]1C(c2ccc(F)cc2)=NN(c2ccc(Br)cc2)[C@H]1C(=O)N1CCOC1=O`, the Potency is 20.6 µM (active).

As for `COC(=O)C1=C(NC(=O)C(C)(C)C)CCS1`, the “activity change, negative = growth inhibition” value was -2.33% (inactive).

Regarding `CCc1c(C)nc(SCC(=O)NC2CCCC2)[nH]c1=O`, the “activity change, negative = growth inhibition” value was 5.26% (inactive).

Consider `CC(C)Cc1nnc(N)s1`, for which the “activity change, negative = growth inhibition” value was -14.3% (inactive).

Regarding `Cc1nn(-c2ccccc2)c2[nH]c(C(F)(F)F)cc(=O)c12`, the “activity change, negative = growth inhibition” value is -13.2% (inactive).

Turning to `O=S(=O)(c1ccc(F)cc1)n1ccc(-c2cnc(-c3ccccc3)s2)n1`, the “activity change, negative = growth inhibition” value is -24.7% (inactive).

`Cc1nc(C)c(C(=O)N(c2ccc(C)c(C)c2)C(C(=O)NCc2ccco2)c2ccccc2)s1` (configuration not stated): the “activity change, negative = growth inhibition” value is -13% (inactive).

Regarding `CCOC(=O)c1sc(NC(=O)CSc2nc(O)c(Cc3ccccc3)c(=O)[nH]2)nc1C`, the “activity change, negative = growth inhibition” value was -10.8% (inactive).

`Cn1cnc2c1c(=O)n(Cc1ccccc1C#N)c(=O)n2C`: the “activity change, negative = growth inhibition” value was 14.5% (inactive).

As for `COc1ccc(NC(=O)N(C)C[C@H]2Oc3ccc(NC(=O)C4CC4)cc3C(=O)N([C@H](C)CO)C[C@@H]2C)cc1`, the “activity change, negative = growth inhibition” value is 6.81% (inactive).

`CCc1c(C)sc(NC(=O)/C=C/c2ccc3c(c2)OCO3)c1C(=O)OC`: the “activity change, negative = growth inhibition” value is -0.669% (inactive).

Turning to `O=C(c1c(Cl)cccc1Cl)N1CCN(c2cccc3[nH]ccc23)CC1`, the “activity change, negative = growth inhibition” value was -22.9% (inactive).

In the case of `COc1cc(-c2c(-c3ccc4c(c3)OCO4)noc2C)ccc1F`, the Potency was 17.8 µM (active) and 16.4 µM (active).

As to `COc1cccc(OC)c1C(=O)Nc1sc2c(c1C(N)=O)CCCC2`, the “activity change, negative = growth inhibition” value is -1.68% (inactive).

Turning to `CCn1ncc(CNC(=O)C2(C)CC2(Br)Br)c1C` (configuration not stated), the “activity change, negative = growth inhibition” value was -2.88% (inactive).

With `Cc1ccc(-c2nnc(SC(C)C#N)n2N)cc1` (configuration not stated), the “activity change, negative = growth inhibition” value was -11.7% (inactive).

`CN(C)c1ccc(/C=C/C=C/c2ccnc3ccccc23)cc1`: the Potency was 2 µM (active).

Regarding `CN(c1ccccn1)c1ncnc2[nH]ncc12`, the “activity change, negative = growth inhibition” value is 18.8% (inactive).

In the case of `CCCN1C(=O)C(O)(CC(=O)c2ccc(CC)cc2)c2cc(Br)ccc21` (configuration not stated), the Potency was 6.51 µM (active).

`Cc1cc(C(=O)CC#N)c(C)n1-c1c(C)n(C)n(-c2ccccc2)c1=O`: the “activity change, negative = growth inhibition” value is 8% (inactive).

Consider `COC(=O)c1ccc(CN2CCCC(C(=O)Nc3cccc(-n4cnnn4)c3)C2)cc1` (configuration not stated), for which the Potency is 16.4 µM (active).

Regarding `COC(=O)[C@]1(C)N[C@H](c2ccc(-c3ccc(Cl)c(Cl)c3)cc2)[C@@H]2C(=O)N(C)C(=O)[C@@H]21`, the Potency is 16.4 µM (active).

Regarding `Cc1nc(-c2ccc(Cl)cc2)sc1C1(C)CC(c2ccccc2F)=NO1` (configuration not stated), the “activity change, negative = growth inhibition” value is -11.9% (inactive).

Turning to `Cc1cccc(OP(=O)(Nc2c(C)n(C)n(-c3ccccc3)c2=O)Oc2cccc(C)c2)c1`, the “activity change, negative = growth inhibition” value is -7.24% (inactive).

Regarding `FC(F)(F)c1ccccc1-c1nc(-n2ccnc2)c2ccccc2n1`, the “activity change, negative = growth inhibition” value was 1.22% (inactive).

`CCCC(C(=O)NC1CCCC1)N(C(=O)Cn1nnc(-c2ccc(C)o2)n1)c1cccc(O)c1` (configuration not stated): the “activity change, negative = growth inhibition” value is -11.8% (inactive).

For `COc1cccc(Cn2c(=O)c(-c3ccccc3)nc3cnc(OC)nc32)c1`, the “activity change, negative = growth inhibition” value is -1.76% (inactive).

As to `COc1ccc(N=C2C=CC(=O)O2)cc1`, the Potency was 4.61 µM (active).

As to `O=C(c1ccc2c(c1)N(Cc1ccccc1F)C(=O)c1ccccc1S2(=O)=O)N1CCOCC1`, the “activity change, negative = growth inhibition” value was -16.3% (inactive).

As to `Cn1c(SCC(=O)Nc2ccc(Cl)cc2)nc(O)cc1=O`, the “activity change, negative = growth inhibition” value was -3.9% (inactive).

Turning to `COC(=O)[C@]1(S(=O)(=O)c2ccccc2)C[C@@H]2ON=C(c3ccc(OC)cc3)[C@@H]2C1`, the “activity change, negative = growth inhibition” value was -18.7% (inactive).

As for `CCOC(=O)c1cnc(-c2ccccc2)nc1Oc1ccc(C)cc1`, the “activity change, negative = growth inhibition” value was -11.3% (inactive).

Consider `COc1ccc(N2C(=O)C(Cc3ccccc3)NC2=S)cc1` (configuration not stated), for which the Potency result is “inactive”.

On to `CCn1nnnc1SCC(=O)c1ccc(C)cc1C`, for which the “activity change, negative = growth inhibition” value was -14.8% (inactive).

`Cc1cn([C@H]2C[C@H](O)[C@@H](/C=C/C(=O)NCCCc3ccccc3)O2)c(=O)[nH]c1=O`: the “activity change, negative = growth inhibition” value was -6.38% (inactive).

For the compound `O=S(=O)(c1ccc(Cl)cc1)c1nc(-c2ccccc2F)oc1NCCN1CCOCC1`, the “activity change, negative = growth inhibition” value was -28.5% (inactive).

As to `Cc1cc(C)c2c(=O)[nH]c(SCC(=O)Nc3ccc(Br)cc3)nc2n1`, the “activity change, negative = growth inhibition” value is -37.2% (inactive).

The values above are taken from PubChem BioAssay AID686978 (National Center for Advancing Translational Sciences (NCATS), 2013).
